Source: ChEMBL document CHEMBL1961873, “Compounds: GSK PKIS; Assays: Nanosyn kinase panel” (2012)

Assays:
[1] = target: Sphingosine kinase 1 (Homo sapiens) (UniProt Q9NYA1); details: at 1 µM;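 note: mean SPHK1 inhibition value reported from the GSK PKIS kinase panel screen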
[2] = target: T1, Sphingosine kinase 2 (Homo sapiens) (UniProt Q9NRA0); details: at 0.1 µM
T1 sequence (whole entry): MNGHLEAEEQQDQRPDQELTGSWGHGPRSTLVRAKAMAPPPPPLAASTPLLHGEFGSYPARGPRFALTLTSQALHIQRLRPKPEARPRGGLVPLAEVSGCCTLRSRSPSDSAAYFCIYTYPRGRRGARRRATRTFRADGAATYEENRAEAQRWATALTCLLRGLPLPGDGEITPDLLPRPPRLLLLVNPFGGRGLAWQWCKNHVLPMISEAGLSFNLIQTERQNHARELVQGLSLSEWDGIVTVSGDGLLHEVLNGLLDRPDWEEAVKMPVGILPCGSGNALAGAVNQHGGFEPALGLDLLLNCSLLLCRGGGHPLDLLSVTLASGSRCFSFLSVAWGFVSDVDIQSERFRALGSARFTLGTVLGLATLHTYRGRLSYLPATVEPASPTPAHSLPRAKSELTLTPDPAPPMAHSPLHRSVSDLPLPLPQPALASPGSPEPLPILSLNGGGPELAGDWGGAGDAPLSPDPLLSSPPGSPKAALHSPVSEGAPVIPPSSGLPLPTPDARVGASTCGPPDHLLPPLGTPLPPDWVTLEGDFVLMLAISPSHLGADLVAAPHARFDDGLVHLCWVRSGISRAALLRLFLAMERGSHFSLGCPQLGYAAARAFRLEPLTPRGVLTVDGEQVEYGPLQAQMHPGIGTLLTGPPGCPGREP

[3] = target: T1, Sphingosine kinase 2 (Homo sapiens); details: at 1 µM
[4] = target: Casein kinase II subunit alpha (Homo sapiens) (UniProt P68400); details: at 0.1 µM
Casein kinase II subunit alpha (Homo sapiens), sequence (P68400 whole entry, looked up): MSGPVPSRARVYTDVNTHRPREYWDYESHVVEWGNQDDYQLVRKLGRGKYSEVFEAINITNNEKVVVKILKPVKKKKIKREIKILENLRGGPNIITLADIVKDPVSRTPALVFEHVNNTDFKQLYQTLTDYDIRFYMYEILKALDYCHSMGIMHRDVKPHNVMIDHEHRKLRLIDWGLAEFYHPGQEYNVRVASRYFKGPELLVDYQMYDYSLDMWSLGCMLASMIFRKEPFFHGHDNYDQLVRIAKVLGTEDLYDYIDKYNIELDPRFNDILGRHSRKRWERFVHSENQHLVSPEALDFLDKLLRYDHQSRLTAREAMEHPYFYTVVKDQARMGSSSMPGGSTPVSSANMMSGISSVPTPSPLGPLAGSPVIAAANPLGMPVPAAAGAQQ

[5] = target: Casein kinase II subunit alpha (Homo sapiens) (UniProt P68400); details: at 1 µM
[6] = target: T2, Inhibitor of nuclear factor kappa-B kinase subunit alpha (Homo sapiens) (UniProt O15111); details: at 0.1 µM
T2 sequence (whole entry): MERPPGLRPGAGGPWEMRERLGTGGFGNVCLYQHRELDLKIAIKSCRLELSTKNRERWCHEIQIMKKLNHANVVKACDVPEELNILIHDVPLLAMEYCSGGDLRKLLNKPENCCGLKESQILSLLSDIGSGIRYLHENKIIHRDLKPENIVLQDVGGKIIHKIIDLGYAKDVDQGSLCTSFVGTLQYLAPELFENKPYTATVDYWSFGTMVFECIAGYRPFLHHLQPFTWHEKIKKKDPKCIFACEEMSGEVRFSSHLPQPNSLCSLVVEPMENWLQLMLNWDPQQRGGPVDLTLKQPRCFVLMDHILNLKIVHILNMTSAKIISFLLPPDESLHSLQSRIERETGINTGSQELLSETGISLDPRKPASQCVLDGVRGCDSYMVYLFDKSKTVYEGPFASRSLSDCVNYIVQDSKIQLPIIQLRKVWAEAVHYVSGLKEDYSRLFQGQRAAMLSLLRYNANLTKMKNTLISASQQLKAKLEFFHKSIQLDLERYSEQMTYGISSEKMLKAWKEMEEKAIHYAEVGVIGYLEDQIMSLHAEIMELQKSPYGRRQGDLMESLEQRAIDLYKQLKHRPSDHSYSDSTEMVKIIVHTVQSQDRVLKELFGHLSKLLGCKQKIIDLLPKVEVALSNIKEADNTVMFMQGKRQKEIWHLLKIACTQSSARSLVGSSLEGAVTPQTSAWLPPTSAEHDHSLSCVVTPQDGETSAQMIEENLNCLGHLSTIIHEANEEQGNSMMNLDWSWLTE

[7] = target: T2, Inhibitor of nuclear factor kappa-B kinase subunit alpha (Homo sapiens); details: at 1 µM
[8] = target: T3, Inhibitor of nuclear factor kappa-B kinase subunit beta (Homo sapiens) (UniProt O14920); details: at 0.1 µM
T3 sequence (whole entry): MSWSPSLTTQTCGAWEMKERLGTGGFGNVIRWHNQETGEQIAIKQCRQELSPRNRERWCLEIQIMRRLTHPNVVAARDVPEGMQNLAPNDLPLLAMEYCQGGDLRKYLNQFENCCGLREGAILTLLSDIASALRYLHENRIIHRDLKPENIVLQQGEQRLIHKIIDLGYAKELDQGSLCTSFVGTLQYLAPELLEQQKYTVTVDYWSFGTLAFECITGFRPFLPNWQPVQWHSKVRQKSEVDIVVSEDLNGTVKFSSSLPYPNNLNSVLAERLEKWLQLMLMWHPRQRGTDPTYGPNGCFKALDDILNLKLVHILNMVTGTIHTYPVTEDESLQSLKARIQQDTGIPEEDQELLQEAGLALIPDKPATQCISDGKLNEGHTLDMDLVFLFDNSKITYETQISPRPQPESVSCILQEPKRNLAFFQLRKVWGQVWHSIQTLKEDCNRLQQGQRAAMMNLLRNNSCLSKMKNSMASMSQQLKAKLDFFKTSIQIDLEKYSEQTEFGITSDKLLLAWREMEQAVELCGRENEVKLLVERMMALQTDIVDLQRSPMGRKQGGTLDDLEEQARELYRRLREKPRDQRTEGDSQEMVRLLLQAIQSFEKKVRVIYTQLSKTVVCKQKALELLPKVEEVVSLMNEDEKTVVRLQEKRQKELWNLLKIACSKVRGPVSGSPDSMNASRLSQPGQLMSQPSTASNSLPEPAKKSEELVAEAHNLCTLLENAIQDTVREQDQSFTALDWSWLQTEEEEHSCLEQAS

[9] = target: T3, Inhibitor of nuclear factor kappa-B kinase subunit beta (Homo sapiens); details: at 1 µM
[10] = target: T4, Inhibitor of nuclear factor kappa-B kinase subunit epsilon (Homo sapiens) (UniProt Q14164); details: at 0.1 µM
T4 sequence (whole entry): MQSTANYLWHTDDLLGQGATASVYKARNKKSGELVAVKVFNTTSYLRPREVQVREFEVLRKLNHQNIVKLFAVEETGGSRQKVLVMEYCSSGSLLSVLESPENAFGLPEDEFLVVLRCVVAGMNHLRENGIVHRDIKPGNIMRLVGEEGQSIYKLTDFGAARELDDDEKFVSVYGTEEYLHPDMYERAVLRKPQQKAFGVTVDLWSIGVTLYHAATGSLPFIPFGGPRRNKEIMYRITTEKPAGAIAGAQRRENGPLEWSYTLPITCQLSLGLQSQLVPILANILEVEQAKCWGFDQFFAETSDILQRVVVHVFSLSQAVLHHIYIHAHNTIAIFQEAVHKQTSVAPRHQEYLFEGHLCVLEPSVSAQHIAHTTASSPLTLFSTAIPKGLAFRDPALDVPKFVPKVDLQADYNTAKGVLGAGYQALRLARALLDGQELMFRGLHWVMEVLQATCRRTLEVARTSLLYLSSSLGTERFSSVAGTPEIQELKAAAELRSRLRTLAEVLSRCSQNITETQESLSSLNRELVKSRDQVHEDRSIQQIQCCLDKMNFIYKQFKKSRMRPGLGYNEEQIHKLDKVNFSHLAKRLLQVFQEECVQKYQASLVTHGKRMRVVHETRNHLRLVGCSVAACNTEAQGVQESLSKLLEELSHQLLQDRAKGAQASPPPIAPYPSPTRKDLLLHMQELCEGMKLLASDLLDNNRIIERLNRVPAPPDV

[11] = target: T4, Inhibitor of nuclear factor kappa-B kinase subunit epsilon (Homo sapiens); details: at 1 µM
[12] = target: T5, Serine/threonine-protein kinase Nek1 (Homo sapiens) (UniProt Q96PY6); details: at 0.1 µM
T5 sequence (whole entry): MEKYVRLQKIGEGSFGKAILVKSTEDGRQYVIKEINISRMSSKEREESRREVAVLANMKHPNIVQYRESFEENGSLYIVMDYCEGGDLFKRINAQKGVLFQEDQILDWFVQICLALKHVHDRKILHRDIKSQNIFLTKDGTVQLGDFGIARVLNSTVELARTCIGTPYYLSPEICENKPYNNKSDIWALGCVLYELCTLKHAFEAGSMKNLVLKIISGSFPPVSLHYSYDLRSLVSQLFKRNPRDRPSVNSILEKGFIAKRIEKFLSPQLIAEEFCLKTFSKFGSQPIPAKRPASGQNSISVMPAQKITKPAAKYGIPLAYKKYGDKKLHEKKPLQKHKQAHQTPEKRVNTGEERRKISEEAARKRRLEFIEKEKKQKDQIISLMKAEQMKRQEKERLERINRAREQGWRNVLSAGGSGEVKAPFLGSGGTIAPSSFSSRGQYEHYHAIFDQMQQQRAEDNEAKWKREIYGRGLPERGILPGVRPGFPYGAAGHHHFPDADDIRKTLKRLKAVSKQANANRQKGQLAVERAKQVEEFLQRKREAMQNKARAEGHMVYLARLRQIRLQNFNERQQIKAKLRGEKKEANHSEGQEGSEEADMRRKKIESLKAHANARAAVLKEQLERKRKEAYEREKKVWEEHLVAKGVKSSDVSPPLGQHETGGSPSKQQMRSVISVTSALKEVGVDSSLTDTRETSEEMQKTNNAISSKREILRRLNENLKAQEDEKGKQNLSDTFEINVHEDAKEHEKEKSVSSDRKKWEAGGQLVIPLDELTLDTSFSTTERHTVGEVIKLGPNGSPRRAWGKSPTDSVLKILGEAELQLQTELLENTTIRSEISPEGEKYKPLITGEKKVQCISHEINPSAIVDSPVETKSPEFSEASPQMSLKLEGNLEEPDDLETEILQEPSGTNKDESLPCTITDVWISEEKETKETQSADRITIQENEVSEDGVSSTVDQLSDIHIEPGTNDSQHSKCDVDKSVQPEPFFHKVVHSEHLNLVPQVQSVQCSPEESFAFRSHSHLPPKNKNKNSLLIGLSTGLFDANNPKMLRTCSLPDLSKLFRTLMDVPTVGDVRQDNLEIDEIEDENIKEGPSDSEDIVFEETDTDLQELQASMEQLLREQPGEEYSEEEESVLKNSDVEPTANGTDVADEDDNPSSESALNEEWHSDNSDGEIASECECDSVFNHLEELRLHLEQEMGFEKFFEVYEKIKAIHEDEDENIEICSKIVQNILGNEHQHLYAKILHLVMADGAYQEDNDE

[13] = target: T5, Serine/threonine-protein kinase Nek1 (Homo sapiens); details: at 1 µM
[14] = target: T6, Serine/threonine-protein kinase Nek2 (Homo sapiens) (UniProt P51955); details: at 0.1 µM
T6 sequence (whole entry): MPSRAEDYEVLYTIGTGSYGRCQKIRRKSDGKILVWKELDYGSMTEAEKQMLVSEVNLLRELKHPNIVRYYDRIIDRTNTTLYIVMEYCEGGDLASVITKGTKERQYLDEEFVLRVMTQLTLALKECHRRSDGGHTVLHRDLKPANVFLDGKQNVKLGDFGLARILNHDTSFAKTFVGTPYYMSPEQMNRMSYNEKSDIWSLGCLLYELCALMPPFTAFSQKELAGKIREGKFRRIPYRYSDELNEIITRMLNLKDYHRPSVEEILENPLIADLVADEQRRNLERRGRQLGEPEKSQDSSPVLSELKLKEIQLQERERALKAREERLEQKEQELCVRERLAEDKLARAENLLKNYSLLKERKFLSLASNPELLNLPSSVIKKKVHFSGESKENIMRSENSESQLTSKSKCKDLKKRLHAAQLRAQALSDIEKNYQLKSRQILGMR

[15] = target: T6, Serine/threonine-protein kinase Nek2 (Homo sapiens); details: at 1 µM
[16] = target: Serine/threonine-protein kinase Nek6 (Homo sapiens) (UniProt Q9HC98); details: at 0.1 µM
Serine/threonine-protein kinase Nek6 (Homo sapiens), sequence (Q9HC98 whole entry): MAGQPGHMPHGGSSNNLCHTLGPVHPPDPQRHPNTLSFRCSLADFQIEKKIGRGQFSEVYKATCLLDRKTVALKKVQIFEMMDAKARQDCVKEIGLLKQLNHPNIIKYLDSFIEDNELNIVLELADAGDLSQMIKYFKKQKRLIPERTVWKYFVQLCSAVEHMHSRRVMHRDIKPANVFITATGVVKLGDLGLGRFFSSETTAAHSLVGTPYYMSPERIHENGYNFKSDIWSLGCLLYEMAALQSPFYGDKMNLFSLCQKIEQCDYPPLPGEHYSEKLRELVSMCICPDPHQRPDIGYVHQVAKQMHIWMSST

[17] = target: Serine/threonine-protein kinase Nek6 (Homo sapiens) (UniProt Q9HC98); details: at 1 µM
[18] = target: Serine/threonine-protein kinase Nek7 (Homo sapiens) (UniProt Q8TDX7); details: at 0.1 µM
Serine/threonine-protein kinase Nek7 (Homo sapiens), sequence (Q8TDX7 whole entry, looked up): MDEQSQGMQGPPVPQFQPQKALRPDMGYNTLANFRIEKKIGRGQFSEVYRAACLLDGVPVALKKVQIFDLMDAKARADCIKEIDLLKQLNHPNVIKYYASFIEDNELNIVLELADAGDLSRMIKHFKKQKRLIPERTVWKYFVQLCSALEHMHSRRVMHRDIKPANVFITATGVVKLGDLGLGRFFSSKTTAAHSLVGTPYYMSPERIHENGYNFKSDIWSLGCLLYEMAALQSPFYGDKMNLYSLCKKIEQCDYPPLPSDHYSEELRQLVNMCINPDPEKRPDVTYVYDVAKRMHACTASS

[19] = target: Serine/threonine-protein kinase Nek7 (Homo sapiens) (UniProt Q8TDX7); details: at 1 µM
[20] = target: T7, Serine/threonine-protein kinase Nek9 (Homo sapiens) (UniProt Q8TD19); details: at 0.1 µM;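 note: reported value is the mean percent inhibition of NEK9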
T7 sequence (whole entry): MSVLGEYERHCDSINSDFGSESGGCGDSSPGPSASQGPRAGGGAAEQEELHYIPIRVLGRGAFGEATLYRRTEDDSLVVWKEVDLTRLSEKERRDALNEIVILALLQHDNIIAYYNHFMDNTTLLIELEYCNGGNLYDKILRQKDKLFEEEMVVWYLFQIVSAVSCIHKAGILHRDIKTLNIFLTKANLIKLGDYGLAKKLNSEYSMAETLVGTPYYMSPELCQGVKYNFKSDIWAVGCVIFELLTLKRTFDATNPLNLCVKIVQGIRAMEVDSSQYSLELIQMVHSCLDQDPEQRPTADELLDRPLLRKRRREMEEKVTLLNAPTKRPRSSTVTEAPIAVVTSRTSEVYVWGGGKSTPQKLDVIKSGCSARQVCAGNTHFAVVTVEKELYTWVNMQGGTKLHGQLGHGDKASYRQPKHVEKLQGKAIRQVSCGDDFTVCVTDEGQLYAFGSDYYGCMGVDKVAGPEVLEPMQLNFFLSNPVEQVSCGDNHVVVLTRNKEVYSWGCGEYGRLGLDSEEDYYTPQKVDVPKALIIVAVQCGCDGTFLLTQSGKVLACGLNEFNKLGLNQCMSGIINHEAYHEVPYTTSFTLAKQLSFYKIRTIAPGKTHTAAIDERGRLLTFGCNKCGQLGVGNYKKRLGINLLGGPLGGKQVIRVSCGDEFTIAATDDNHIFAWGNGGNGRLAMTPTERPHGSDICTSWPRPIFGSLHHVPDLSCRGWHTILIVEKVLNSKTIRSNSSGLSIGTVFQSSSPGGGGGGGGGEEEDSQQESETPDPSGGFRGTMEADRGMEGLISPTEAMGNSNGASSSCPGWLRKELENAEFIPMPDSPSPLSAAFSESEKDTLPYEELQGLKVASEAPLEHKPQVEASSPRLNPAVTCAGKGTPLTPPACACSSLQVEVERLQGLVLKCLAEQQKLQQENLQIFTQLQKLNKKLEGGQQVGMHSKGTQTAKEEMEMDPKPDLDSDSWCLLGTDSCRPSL

Sphingosine kinase 1 (Homo sapiens), sequence (Q9NYA1 whole entry): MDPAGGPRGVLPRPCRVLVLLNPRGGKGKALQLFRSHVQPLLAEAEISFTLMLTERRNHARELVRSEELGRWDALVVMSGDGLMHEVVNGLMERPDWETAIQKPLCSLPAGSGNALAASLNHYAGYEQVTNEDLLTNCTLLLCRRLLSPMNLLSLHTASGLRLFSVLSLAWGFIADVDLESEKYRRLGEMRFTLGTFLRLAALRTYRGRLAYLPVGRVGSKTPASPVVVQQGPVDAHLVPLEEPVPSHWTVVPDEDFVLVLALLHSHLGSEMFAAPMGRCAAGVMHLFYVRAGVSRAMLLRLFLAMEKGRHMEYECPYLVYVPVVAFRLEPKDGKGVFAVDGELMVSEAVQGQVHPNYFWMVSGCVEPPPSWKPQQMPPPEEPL

SMILES	inhibition [1] [%]	inhibition [2] [%]	inhibition [3] [%]	inhibition [4] [%]	inhibition [5] [%]	inhibition [6] [%]	inhibition [7] [%]	inhibition [8] [%]	inhibition [9] [%]	inhibition [10] [%]	inhibition [11] [%]	inhibition [12] [%]	inhibition [13] [%]	inhibition [14] [%]	inhibition [15] [%]	inhibition [16] [%]	inhibition [17] [%]	inhibition [18] [%]	inhibition [19] [%]	inhibition [20] [%]
NC(=O)c1cccc(Nc2nccc(Nc3cccc4[nH]ncc34)n2)c1	-1.98	-0.9	0.58	-0.25	3.56	7.29	41	-0.17	17.4	-3.38	21.4	0.79	8.86	-3.63	-1.96	-4.36	-2.96	-1.67	-3.47	-0.63
O=C1Nc2ccc(C(=O)c3ccco3)cc2C1=Cc1cc(Cl)c(O)c(Cl)c1	-1.68	1.43	1.2	18	55.2	2.59	8.32	5.21	2.45	24.9	52	1.66	6.79	5.56	3.76	-0.24	0.61	3.27	3.97	6.51
